Compound activity: PubChem BioAssay, National Center for Advancing Translational Sciences (NCATS)
BAZ2B block: qHTS Assay for Inhibitors of BAZ2B; 360,000 compounds, 4.4% hits; AlphaScreen BAZ2B-H3K14Ac peptide displacement; Potency, µM (titrated, usually from 114 µM), without a hit: at the top dose activity change, negative = inhibition, hits mostly inhibitors; also: % is scaled to controls: 0 for no effect and ±100 for the full control effect; nearly all actives have a fitted effect of over 60% in size
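AlphaScreen displacement of biotin-H3(5-23)K14Ac peptide (50 nM final) from BAZ2B (50 nM final) in PBS pH 7.4, 0.01% Tween-20; complex preformed 30 min RT, then compounds (top 110 uM) 30 min RT, beads 20 min dark.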
JMJD2A Tudor: qHTS Assay for Inhibitors of JMJD2A-Tudor Domain; 390,000 compounds, 4.4% hits; Potency, µM (highest dose often 114 µM), for the others: top-dose activity change, negative = inhibition, hits mostly inhibitors; AlphaScreen JMJD2A-Tudor / H3K4me3 peptide binding; also: % is scaled to controls: 0 for no effect and ±100 for the full control effect; nearly all actives have a fitted effect of over 50% in size
GLS inhibitor: qHTS for Inhibitors of Glutaminase (GLS). 410,000 compounds, 0.21% hits. GLS enzymatic activity, qHTS titration. AID 624170, 2012. Potency, µM (top dose mostly 45.5 µM), without a hit: at the highest dose activity change, negative = inhibition, most hits filed as inhibitors; also: % is scaled to controls: 0 for no effect and ±100 for the full control effect
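Compounds were pin-transferred onto hKGA, after which L-glutamine (1 mM solution) and a detection mix of glutamate oxidase, HRP and Amplex Red were added. Initial and 30 min RT fluorescence reads were collected.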
HP1b binding inh: HTS for Inhibitors of HP1-beta Chromodomain Interactions with Methylated Histone Tails; Chromobox protein homolog 1 (Homo sapiens), P83916; AlphaScreen HP1-beta / biotin-H3K9me3 peptide binding; Potency, µM (highest dose often 114 µM), inactives show at the highest dose activity change, negative = inhibition, most hits filed as inhibitors; 390,000 compounds, 0.56% hits; AID 540317, 2011; also: nearly all actives have a fitted effect of over 70% in size
Target sequence (P83916 whole entry, looked up): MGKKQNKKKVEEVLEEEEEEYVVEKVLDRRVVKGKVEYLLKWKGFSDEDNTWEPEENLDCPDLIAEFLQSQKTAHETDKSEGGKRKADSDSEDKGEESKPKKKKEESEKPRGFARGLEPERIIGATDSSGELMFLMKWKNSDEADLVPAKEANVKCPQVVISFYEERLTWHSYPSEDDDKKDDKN
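Compound inhibition of the preformed complex between 50 nM HP1-beta and 50 nM biotinylated H3K9me3 peptide was read by AlphaScreen. Buffer was PBS pH 7.4 with 0.01% Tween-20. Incubations ran 30 min at room temperature, with 10 ug/mL donor/acceptor beads.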
G9a block: qHTS Assay for Inhibitors of Histone Lysine Methyltransferase G9a; Histone-lysine N-methyltransferase EHMT2 (Homo sapiens), Q96KQ7; 350,000 compounds, 8.8% hits; G9a H3K9 monomethylation, AlphaScreen, 2 h; Potency, µM (series often up to 102 µM), for inactives: top-dose activity, negative = inhibition, most hits filed as inhibitors; also: % is scaled to controls: 0 for no effect and ±100 for the full control effect; nearly all actives have a fitted effect of over 75% in size
Target sequence (Q96KQ7 913-1193 limits assumed): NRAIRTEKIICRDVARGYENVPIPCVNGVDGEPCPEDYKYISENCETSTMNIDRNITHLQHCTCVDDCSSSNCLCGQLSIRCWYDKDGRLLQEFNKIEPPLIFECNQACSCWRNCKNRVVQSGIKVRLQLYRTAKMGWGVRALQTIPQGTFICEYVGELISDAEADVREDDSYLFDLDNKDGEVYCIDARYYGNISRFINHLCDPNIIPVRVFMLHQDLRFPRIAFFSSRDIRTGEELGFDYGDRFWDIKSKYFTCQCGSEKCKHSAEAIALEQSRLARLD
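Step 1: enzyme (final 20 nM) with compound, 15 min RT. Step 2: substrate peptide 500 nM and SAM 20 uM, 2 h RT. Step 3: anti-H3K9me1 antibody and AlphaScreen beads, 10 min, then plate read.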
* hit, by the source's call; ? = inconclusive; nt = no result given; ! = not confirmed by another sample; [ ] = remark or other dose. Only some compounds are listed: those with a hit (about 10% of all), similar ones and a draw of the others. Calls follow the shape of the dose curve; as a rule, active = well fitted curve in the direction sought with a large enough effect; inconclusive = small, poorly fitted or top-dose-only effect, or another doubt; inactive = no such curve, though single readings can be large; an effect the other way counts as inactive or inconclusive. Potency is read from the fitted curve at half-maximal effect.

SMILES	BAZ2B block	JMJD2A Tudor	GLS inhibitor	HP1b binding inh	G9a block
O=C1C=CC(=O)c2c(O)c(N3CCN(CCOCCO)CC3)c(Br)c(O)c21	nt	56µM*	4%	8.9µM*	nt
CC(=O)O[C@@]1(C(C)=O)CCC2C3C=C(C)C4=CC(=O)CCC4(C)C3CCC21C (stereo partly specified)	nt	nt	nt	nt	-25%[2.33 µM]
O=C(CCN1C(=O)/C(=C/c2cccc(Br)c2)SC1=S)Nc1cccnc1	2%	?	1%	13%	?
C=CCOc1cccc(C2C(C(=O)c3ccc(C)o3)=C(O)C(=O)N2c2nccs2)c1 (stereo unspecified)	?	?	9%	10%	32µM*
C#CCOCCOCCOCCNc1nc(N2CCN(C(=O)[C@H]([C@@H](C)CC)n3cc([C@@H](N)CO)nn3)CC2)nc(N2CCN(C(=O)[C@H]([C@@H](C)CC)n3cc([C@@H](N)Cc4ccc(O)cc4)nn3)CC2)n1	28µM*	50µM*	22%	2%	-4%[12.7 µM]
Cc1ccc(Cl)cc1N1CCN(C(=O)CSc2nnc3n2C(C)(C)Cc2ccccc2-3)CC1	3%	89µM*	-10%	41%	8.9µM*
CN1CCN(C(=O)/C(=C/c2ccc(F)cc2)c2ccsc2)CC1	-24%	1%	-5%	61%	45µM*
CCc1cc(=O)oc2c(C)c3c(cc12)CN(CCc1ccccc1OC)CO3	-2%	-2%	68%	65%	9%[59 µM]
O=C(O)C1Cc2[nH]cnc2C(c2ccccc2O)N1 (stereo unspecified)	0%	89µM*	23%	18%	17%[59 µM]
CCC1(c2ccccc2)NC(=O)N(CC(=O)Nc2ccc(S(=O)(=O)NC3=NCCCCC3)cc2)C1=O (stereo unspecified)	11%	-12%	7%	1%	50µM*
COc1ccc(/C=N/NC(=O)c2[nH]c3ccc(Br)cc3c2-c2ccccc2)c(C(=O)O)c1OC	50µM*	?	28%	16%[57 µM]	?
CC(/C=C1\SC(=S)N(c2ccc(C(=O)O)cc2)C1=O)=C\c1ccccc1	22µM*	45µM*	?	?	32µM*
COc1cc([N+](=O)[O-])ccc1NC(=S)Nn1cnnc1	?	-33%	3%	?	10µM*
NC(=O)CC(NC(=O)Cc1ccc(Cl)cc1)c1ccc(NC2CCN(Cc3ccccc3)CC2)c([N+](=O)[O-])c1 (stereo unspecified)	?	-29%	-4%	13%	?
CCOC(=O)c1cnc2c(C)c(Cl)ccc2c1Nc1ccc(N2CCOCC2)cc1	10µM*	?	22%	-27%	7.9µM*
COc1ccc(-c2nc(CS(=O)CC(=O)NCc3ccccc3Cl)c(C)o2)cc1OC (stereo unspecified)	-22%	-7%	0%	23%	-30%[59 µM]
CCNC(=S)NNc1nncc2ccccc12	-24%	?	?	3%	?
COCCN(C(=O)COC(=O)c1cc2c(s1)CCC2)c1c(N)n(Cc2ccccc2)c(=O)[nH]c1=O	8.9µM*	8.9µM*	10µM*	-95%	10µM*
CC(=O)C(Sc1nn(C)c(=S)s1)C(=O)Nc1ccccc1 (stereo unspecified)	?	50µM*	-1%	?	3.5µM*
O=C(c1cc2ccccc2o1)N1CCN(S(=O)(=O)c2ccccc2)CC1	-7%	-16%	0%	31%	?
CCOC(=O)c1ccc(NC(=O)[C@@H](NC(N)=O)C(C)C)cc1	3%	-17%	-1%	10%	2%[12.7 µM]
COc1ccccc1Nc1nc(N)nc(CN2CCC(C)CC2)n1	-26%	?	0%	14%	-7%[59 µM]
CC(C)OCCCNC(=O)C1CC(=O)N(CCc2ccc(F)cc2)C1 (stereo unspecified)	7%	-21%	0%	33%	34%
O=C(Nc1ccc(-c2nc3ccccc3s2)cc1)C1=COCCO1	-3%	-12%	-14%	25%	10%[59 µM]
S=c1[nH]nc(-c2cnccn2)n1-c1ccccc1	?	32µM*	7%	30%	?
SMILES	BAZ2B block	JMJD2A Tudor	GLS inhibitor	HP1b binding inh	G9a block
O=C(NNC1CC(=O)N(c2ccccc2)C1=O)c1cccnc1 (stereo unspecified)	-9%	2%	?	56%	5%
O=C(Nc1nccs1)c1ccc(COc2ccc(F)cc2)o1	-20%	-17%	5%	18%	6%[12.7 µM]
Cc1cc(OCCn2cnc3ccccc3c2=O)cc(C(C)C)c1	-6%	79µM*	-12%	14%	-2%[59 µM]
NC(=S)n1[nH]c(-c2ccc([N+](=O)[O-])cc2)c(N=Nc2ccc(Cl)cc2)c1=O	5.6µM*	63µM*	-11%	8%	45µM*
CC(=O)Nc1ccc(S(=O)(=O)NC2=C(N3CCN(C)CC3)C(=O)c3ccccc3C2=O)cc1	32µM*	-25%	44%	0%[57 µM]	50µM*
CCC(C)OC(=O)C1=C(C)NC2=C(C(=O)C(C(=O)OC)C(C)C2)C1c1ccc(N(C)C)cc1 (stereo unspecified)	?	18µM*	4%	?	5µM*
Cc1ccc(OCC(=O)OCCN2C(=O)c3ccccc3C2=O)cc1C	7%	15%	0%	64%	5%
CCCn1c(N)c(N(CCOC)C(=O)c2cc3c(s2)CCC(CC)C3)c(=O)[nH]c1=O (stereo unspecified)	5%	-12%	-9%	11%	21%[2.33 µM]
C[N+](C)(C)CCOP(=O)(O)OP(=O)([O-])OC[C@H]1O[C@@H](n2ccc(N)nc2=O)[C@H](O)[C@@H]1O	-5%	-5%	-13%	28%	10µM*!
NC(=O)c1c(NC(=O)Cn2cnc([N+](=O)[O-])n2)sc2c1CCCC2	-28%	-18%	18%	11%[57 µM]	?
CCC1CSC(Nc2ccc(C(=O)/C=C/c3cccc(C)c3)cc2)=N1 (stereo unspecified)	?	-30%	0%	28%	2.8µM*
O=C(NC1CC1)C(=O)c1c[nH]c2ccccc12	?	5%	-4%	38%	nt
Cc1ccc(-c2csc(=S)[nH]2)cc1	?	-34%	-28%	4%	13µM*
Cc1ccc(S(=O)(=O)Nc2ccc3c(c2)OCCO3)cc1	-20%	-31%	-3%	-1%	-3%
CNC(=O)CSc1nnc(-c2ccco2)n1-c1cccc(C)c1C	8%	-12%	8%	?	66%
Cc1ccc(Cn2cc(CCC(=O)O)c3ccccc32)cc1	-25%	-2%	11%	14%	45µM*
S=C(c1ccc(-c2cccc(Cl)c2)o1)N1CCCCC1	32µM*	28µM*	?	?	11µM*
NC(=O)CC(NC(=S)NCc1ccccc1)C(=O)O (stereo unspecified)	-5%	-20%	2%	3%	71µM*
CCCCN(C)C1CCN(C(=S)Nc2cccc(OC)c2)CC1	14%	-9%	12%	35%	?
